Tb PFK inh: inhibitors of T. brucei phosphofructokinase. O15648. T. brucei PFK, ADP-Glo luminescence. Potency, µM (top dose mostly 57.5 µM), for the others: top-dose activity, negative = inhibition, usual class: inhibitors. 0.17% of 330,000 active. AID 485367;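 note: potency is the fitted concentration of half-maximal effect; 0% = uninhibited 1x PFK enzyme wells and -100% = no-enzyme wells; nearly all actives have a fitted effect of over 60% in size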
Target sequence (O15648 whole entry, looked up): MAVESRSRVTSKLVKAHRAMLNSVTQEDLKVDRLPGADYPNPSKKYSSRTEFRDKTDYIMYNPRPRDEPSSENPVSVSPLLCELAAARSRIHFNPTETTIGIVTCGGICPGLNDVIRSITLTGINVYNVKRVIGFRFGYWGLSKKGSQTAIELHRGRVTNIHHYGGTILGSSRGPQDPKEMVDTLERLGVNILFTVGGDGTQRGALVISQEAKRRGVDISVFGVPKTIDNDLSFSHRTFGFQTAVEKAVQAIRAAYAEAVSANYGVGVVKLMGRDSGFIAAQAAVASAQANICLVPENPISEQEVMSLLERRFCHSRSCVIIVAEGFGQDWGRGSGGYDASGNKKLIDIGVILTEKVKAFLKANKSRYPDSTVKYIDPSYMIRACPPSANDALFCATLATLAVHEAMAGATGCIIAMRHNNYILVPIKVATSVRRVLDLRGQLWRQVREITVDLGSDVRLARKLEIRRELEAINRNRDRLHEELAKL
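Compounds were pin-transferred as a titration series up to 57 uM into substrate buffer (0.5 mM F6P, 0.1 mM ATP, pH 8.0), then 1.25 nM PFK was added and reactions ran 45 min before ADP-Glo detection.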
PI5P4K alpha inh: blocks human PI5P4K alpha kinase activity; P48426; PI5P4Kalpha enzyme, ADP-Glo luminescence, 60 min; stronger effect = lower value; max response, %; 1.2% of 330,000 active; AID 652105; active = max response of -50% or lower; inconclusive = between -30% and -50%; inactive = -30% or higher; note: value at the top dose of about 77 µM
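ADP-Glo luminescence end-point read after a 60 min room-temperature kinase reaction of PI5P4Kalpha plus substrate, initiated with ATP at 5 microM final. Buffer: 0.038 M HEPES pH 7.4, EGTA, 0.1% CHAPS, 5% DMSO.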
Pin1 inhibitor: blocks the human prolyl isomerase Pin1; AID 504891; Q13526; Potency, µM (titrated, usually from 115 µM), for inactives: at the top dose activity, negative = inhibition, actives largely listed as inhibitors; Pin1 FP peptide displacement, HiFluor488, 10 min; 0.009% of 390,000 active; active = well fitted inhibition curve with a large enough effect in the polarisation, with a control signal flat, not every such curve was filed as active; inconclusive = small, poorly fitted or top-dose-only effect, or effect the other way, or a change in a side signal; inactive = no such curve, though single readings can be large or run the other way; the % refers to the polarisation; note: potency is the fitted concentration of half-maximal effect
Tb PGK inh: T. brucei PGK inhibition. Potency, µM (highest dose often 57.5 µM), for inactives: top-dose activity change, negative = inhibition, actives largely listed as inhibitors. 0.043% of 380,000 active. PGK/GAPDH coupled, Kinase-Glo luminescence, 60 min. P07378; note: potency is the fitted concentration of half-maximal effect; nearly all actives have a fitted effect of over 60% in size
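Recombinant glycosomal PGK reaction used 1,3-bisphosphoglycerate generated in-well by GAPDH (100nM final) in 100mM TEA pH 7.6, 5mM MgCl2, 0.01% Tween-20. After 60 minutes at room temperature, ATP was read by Kinase-Glo Plus luminescence end-point.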
PI4K2A inh: inhibitors of human PI4K2A; Q9BTU6; purified PI4K2A, ADP-Glo luminescence, 1 h; stronger effect = lower value; activity change, negative = inhibition, % at 76.9 µM; 0.13% of 420,000 active; AID 1346378; in the data active = activity change below about -50%; inconclusive = mostly about -30% to -49%;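 note: -100% = wells without enzyme as full effect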
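In this quantitative HTS, ADP production by PI4K2A was quantified luminescently after 1 h at ambient temperature; 100 microM adenosine served as plate-quality control.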
* hit, by the source's call; i = inactive; u = inconclusive; x = no result shown; [ ] = another dose, or the depositor's remark. This excerpt belongs to a sample that is enriched for hits. Unless noted, calls come from the whole dose curve; as a rule, active = well fitted curve in the direction sought with a large enough effect; inconclusive = small, poorly fitted or top-dose-only effect, or another doubt; inactive = no such curve, though single readings can be large; an effect the other way counts as inactive or inconclusive. Unless noted, % is set by controls: 0 for no effect and ±100 for the full control effect.

SMILES	Tb PFK inh	PI5P4K alpha inh	Pin1 inhibitor	Tb PGK inh	PI4K2A inh
N#Cc1c(N)n(-c2ccc(N)cc2)c2nc3ccccc3nc12	6%	-6	7%	-7%	3
CCOC(=O)[C@@]12CCC3=C1N(CCC3)C(=O)[C@H](CC(=O)NCc1cccc3ccccc13)C2	x	x	x	x	-6
O=C(c1cc(-c2cccc(Cl)c2)on1)N1CCCCCC1	0%	-11	8%	-6%	-2
CCOc1cccc(/C=N\NC(=O)Cc2cccs2)c1O	x	x	x	x	1
COc1ccc2ccccc2c1/C=N/NC(=O)c1sc(N)c(C#N)c1C	6%	-76*	u	-2%	-1
O=C(CCCN1C(=O)/C(=C/c2ccco2)SC1=S)Nc1ccccc1C(=O)O	17%	-82*	u	-28%	-2
O=C(Nc1nc2ccccc2[nH]1)c1ccccc1F	u	-12	-1%	8.9µM*	-80*
COc1ccc(/C=N/NC(=O)c2ccccc2O)cc1Cn1cc([N+](=O)[O-])cn1	-2%	-6	10%	-5%	-3
CC1(C(=O)O)Sc2[nH]c(=O)sc2C2c3ccccc3OC(=O)C21 (stereo not given)	2%	-91*	-3%	3%	-2
CC(C)=NNc1cc([N+](=O)[O-])cc2c1C(=O)N(C)S2=O (stereo not given)	-5%	-4	0%	-12%	-2
COc1cc(/C=C2/SC(=Nc3ccc(O)cc3)NC2=O)cc(OC)c1O	-1%	-51*	21%	-5%	-3
O=C(O)c1cc(-c2ccc(/C=c3\sc4nc5ccc(Br)cc5n4c3=O)o2)ccc1Cl	0.85µM*	x	x	x	x
O=C(CSc1ncnc2sc3c(c12)CCC3)Nc1ccccc1C(=O)O	1%	-84*	-1%	2%	5
CC(=O)Oc1cc(O)c2c(=O)c(OC(C)=O)c(-c3ccc(OC(C)=O)c(OC(C)=O)c3)oc2c1	x	-98*	u	-9%	1
Cc1ccnc(N2C(=O)c3ccccc3C2O)c1 (stereo not given)	-30%	-58*	-1%	u	7
CCCCCCNC(=O)N[C@@H](C(=O)NCCC[C@H]1CN2C(=NC[C@@H]2Cc2ccccc2)N1CCc1cccc(OC)c1)C(C)C	-17%	-83*	-1%	-3%	-16
COc1ccc(-c2ccc3ncnc(NCC4CCCO4)c3c2)cc1OC (stereo not given)	x	x	-2%	x	x
O=C(/C=C/c1ccco1)NC(=S)Nc1ccccc1O	8%	-17	19%	-5%	-5
CN1C(=O)c2cc(NC(=O)C3CC3)ccc2OC[C@H]2O[C@@H](CC(=O)NC3CCC3)CC[C@@H]21	x	x	x	x	0
O=C(O)CCNc1cc(N2CCN(C(=O)c3ccco3)CC2)c2noc3c2c1C(=O)c1ccccc1-3	u	-58*	u	u	-61*
O=C(O)c1cccc(NC(=O)c2ccc(N3C(=O)c4ccc(C(=O)Nc5cccc(C(=O)O)c5)cc4C3=O)cc2)c1	u	-51*	u	-1%	-3
N#Cc1c(N)nc2c3c(sc(=N)c2c1N)NC(=O)CC3c1ccccc1 (stereo not given)	-4%	-87*	u	-1%	-4
COC(=O)c1ccc(C)c(NC(=O)CCSc2ccc(Cl)cc2)c1	-3%[0.46 µM]	1	-2%	-6%	7
CNc1cc2c(cc1S(=O)(=O)Nc1ccc(C)c(C)c1)CCC(=O)N2	x	x	0%	x	x
COc1ccccc1C(=O)NNC(=S)NC(=O)c1sc2ccccc2c1Cl	-2%	u	-2%	-2%	-2
SMILES	Tb PFK inh	PI5P4K alpha inh	Pin1 inhibitor	Tb PGK inh	PI4K2A inh
CCN(CC)S(=O)(=O)c1ccc(N=NC2=C(O)CCCC2=O)cc1	-1%	0	-2%	i	-2
CC(=O)Oc1ccc2c(=O)c(/C=N/c3cc(=O)[nH]c(=S)[nH]3)coc2c1	6%	-91*	6%	-16%	5
O=C1C(NC(=O)N2c3ccccc3C=Cc3ccccc32)CCCCN1Cc1ccc(Cl)cc1 (stereo not given)	x	x	x	x	-5
CCOc1ccc(-c2ccc(/C=C3/C(=N)N4C(C)=CSC4=NC3=O)o2)c([N+](=O)[O-])c1	0%	-59*	u	0%	-27
CCOC(=O)CSc1nc2sc(C(=O)O)c(C)c2c(=O)[nH]1	-9%	-76*	3%	-4%	-6
Cc1sc2nc(SCC(=O)Nc3cccc(C(=O)O)c3)[nH]c(=O)c2c1C	0%	-73*	1%	-3%	-14
Nc1nc(Nc2cccc(Cl)c2)sc1C(=O)c1ccc(F)cc1	x	x	u	9%	-6
